Measurements: PubChem BioAssay (Tox21)
Results filed as inconclusive are left out. Active and inactive are the calls of the source. Unless noted, the call rests on the fitted dose curve; in most records, active means well fitted curve in the direction sought with a large enough effect in the repeat runs; inconclusive means weak or mixed curves; inactive means no such curve, though single readings can be large; an effect the other way counts as inactive or inconclusive.

What was measured:
[1] = qHTS assay to identify small molecule agonists of the NFkB signaling pathway - cell viability counter screen (AID 1159515; calls by dose curve; further: series mostly up to about 61 µM; on the % scale 0 is the no-effect control and ±100 the full control effect; nearly all actives have a fitted effect of over 55% in size)
How it was run: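 Viability in NFkB-bla ME-180 cells was measured by CellTiter-Glo luminescence, 30 min room temperature, in wells already treated 5 hr with compounds and read for reporter FRET.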

[2] = qHTS assay to identify small molecule agonists of the endoplasmic reticulum stress response signaling pathway (AID 1159516; active means well fitted activation curve with a large enough effect in the signal ratio in the repeat runs, not every such curve was filed as active; the % refers to the signal ratio; further: on the % scale 0 is the no-effect control and ±100 the full control effect)
How it was run: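 ER stress element reporter (bla) in HeLa. 1,500 cells/well, overnight attachment; 5 hr compound; 2 hr RT substrate; dual-emission fluorescence.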

[3] = qHTS assay to identify small molecule agonists of the endoplasmic reticulum stress response signaling pathway - cell viability counter screen (AID 1159517; calls by dose curve;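 further: HeLa cells carrying an ER stress response element beta-lactamase reporter; series mostly up to about 61 µM; on the % scale 0 is the no-effect control and ±100 the full control effect; nearly all actives have a fitted effect of over 50% in size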)
How it was run: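 CellTiter-Glo was added to wells already read for beta-lactamase FRET, and luminescence was recorded 30 min later. Cells: ESRE-bla HeLa, 1,500 per well, compound exposure 5 hr at 37 C.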

[4] = target: Nuclear receptor ROR-gamma (Homo sapiens) (UniProt P51449); assay: qHTS assay to identify small molecule antagonists of the retinoid-related orphan receptor gamma (ROR-gamma) signaling pathway (AID 1159521;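 further: CHO cells with doxycycline inducible ROR-gamma driving an RORE luciferase reporter; top concentration of the series differs between compounds; on the % scale 0 is the no-effect control and ±100 the full control effect; nearly all actives have a fitted effect of over 50% in size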)
How it was run: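 Test compounds were applied to Tet-on RORγ CHO cells 2 h ahead of doxycycline hyclate (1 uM final). Luciferase reporter activity was quantified by luminescence after 16 h at 37 C and 5% CO2.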

[5] = qHTS assay to identify small molecule agonists of the AP-1 signaling pathway - cell viability counter screen (AID 1159525; calls by dose curve; further: nearly all actives have a fitted effect of over 55% in size)
How it was run: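 ME-180 AP-1-bla, 2500 cells/well, Opti-MEM + 0.5% dialyzed FBS; overnight 37 °C; cpd 15-pt titration, 5 h 37 °C; CellTiter-Glo 30 min RT; luminescence read; normalised to TOAB and DMSO controls.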

[6] = qHTS assay to identify small molecule agonists of the AP-1 signaling pathway (AID 1159526; calls by dose curve; further: on the % scale 0 is the no-effect control and ±100 the full control effect)
[7] = target: Retinoic acid receptor RXR-alpha (Homo sapiens) (UniProt P19793); assay: qHTS assay to identify small molecule agonists of the RXR signaling pathway (AID 1159527; calls by dose curve; further: on the % scale 0 is the no-effect control and ±100 the full control effect; nearly all actives have a fitted effect of over 35% in size)
Chain of Retinoic acid receptor RXR-alpha (Homo sapiens) (P19793 whole entry, looked up): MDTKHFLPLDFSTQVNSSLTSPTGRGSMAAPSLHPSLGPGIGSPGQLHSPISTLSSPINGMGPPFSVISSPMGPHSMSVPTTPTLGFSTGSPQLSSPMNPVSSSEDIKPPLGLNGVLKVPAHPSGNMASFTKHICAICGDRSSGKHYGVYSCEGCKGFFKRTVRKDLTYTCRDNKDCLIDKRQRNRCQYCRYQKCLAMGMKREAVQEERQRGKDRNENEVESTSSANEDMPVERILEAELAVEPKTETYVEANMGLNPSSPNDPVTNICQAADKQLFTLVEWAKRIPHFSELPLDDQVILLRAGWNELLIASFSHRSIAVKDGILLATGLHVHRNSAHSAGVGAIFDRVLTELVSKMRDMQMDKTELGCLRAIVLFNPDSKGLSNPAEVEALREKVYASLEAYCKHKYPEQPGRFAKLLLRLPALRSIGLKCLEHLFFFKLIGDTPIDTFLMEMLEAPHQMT
How it was run: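 Using 9-cis retinoic acid as the reference agonist, chemicals were tested in HEK 293T cells […] for 16 hr; substrate loading lasted 2 hr at room temperature.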

[8] = qHTS assay to identify small molecule agonists of the RXR signaling pathway - cell viability counter screen (AID 1159529); further: series mostly up to about 77 µM; on the % scale 0 is the no-effect control and ±100 the full control effect; nearly all actives have a fitted effect of over 50% in size
How it was run: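 Compounds dissolved in DMSO were pinned onto HEK 293T cells carrying a beta-lactamase reporter under RXR-alpha control and incubated 16 hr. Cytotoxicity was then quantified by CellTiter-Glo luminescence.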

[9] = qHTS assay to identify small molecule antagonists of the retinoid acid receptor (RAR) signaling pathway - cell viability counter screen (AID 1159551); further: on the % scale 0 is the no-effect control and ±100 the full control effect; nearly all actives have a fitted effect of over 35% in size
How it was run: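 Following overnight attachment, C3RL4 reporter cells received DMSO-dissolved compounds and then retinol (1 uM final). Six hours later at 37 C, ATP content was measured by CellTiter-Glo luminescence.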

[10] = qHTS assay to identify small molecule agonists of the retinoic acid receptor (RAR) signaling pathway (AID 1159553); further: on the % scale 0 is the no-effect control and ±100 the full control effect
How it was run: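 Cell line C3RL4, RARE luciferase reporter. Treatment: compounds in DMSO, 6 hr, 37 C, 5% CO2, after overnight plating. Detection: luminescence, 30 min RT after reagent.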

[11] = qHTS assay to identify small molecule antagonists of the estrogen related receptor (ERR) signaling pathway from Tox21 library - cell viability counter screen (AID 1224834); further: on the % scale 0 is the no-effect control and ±100 the full control effect; nearly all actives have a fitted effect of over 30% in size
How it was run: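 Viability readout (CellTiter-Fluor fluorescence, 30 min at 37 C) multiplexed with the ERR assay; cells treated 17.5 h at 37 C with compounds delivered in DMSO.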

[12] = qHTS assay to identify small molecule antagonists of the vitamin D receptor (VDR) signaling pathway - cell viability counter screen (AID 743225); further: on the % scale 0 is the no-effect control and ±100 the full control effect; nearly all actives have a fitted effect of over 50% in size
How it was run: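 Compounds were pinned onto VDR-bla HEK 293T cells together with 1-alpha,25-dihydroxyvitamin D3 at 3 nM final. After 16 h at 37C and 5% CO2 plus the reporter readout, cell viability was measured by CellTiter-Glo luminescence (30 min, room temperature).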

[13] = qHTS assay to identify small molecule antagonists of the retinoic acid receptor (RAR) signaling pathway (AID 1159552)
How it was run: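 Test chemicals and DMSO controls were pin-transferred onto C3RL4 cells a day after seeding; retinol (1 uM final) followed at once. Luminescent reporter output was quantified after 6 hr of co-incubation and 30 min with detection reagent.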

[14] = qHTS assay to identify small molecule antagonists of the retinoid-related orphan receptor gamma (ROR-gamma) signaling pathway - cell viability counter screen (AID 1159520)
How it was run: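 Tet-on ROR gamma CHO cells (1,000/well) were plated 4 hr, given compounds in DMSO for 2 hr at 37 C, then induced with 1 uM final doxycycline for 16 hr. Viability was read as ATP by CellTiter-Glo luminescence after 30 min.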

[15] = qHTS assay to identify small molecule antagonists of the estrogen related receptor (ERR) signaling pathway - cell viability counter screen (AID 1224818);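 further: series mostly up to about 46 µM; viability measured after 17.5 h of compound exposure; on the % scale 0 is the no-effect control and ±100 the full control effect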
How it was run: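 Here, ERR cells are plated at 2,000 cells per well, allowed 6 h to attach, and treated with compounds in DMSO for 17.5 h at 37 C. CellTiter-Fluor is then added and fluorescence read after 30 min.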

[16] = qHTS assay to identify small molecule antagonists of the estrogen related receptor signaling pathway with the pleiotropic PPARgamma coactivator (PGC) cell viability counter screen (AID 1224822)
How it was run: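 qHTS format, DMSO compound stocks pin-transferred onto PGC/ERR cells 6 h after plating; 17.5 h exposure at 37 C, then CellTiter-Fluor fluorescence.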

COc1cc(-c2ccc(=O)[nH]n2)ccc1OC(F)F
inactive: outcome [1] | outcome [2] | outcome [3] | Potency [4] | outcome [5] | outcome [6] | Potency [7] | Potency [8] | outcome [9] | Potency [10] | Potency [11]

CC[N+](C)(CC)CCOC(=O)C1c2ccccc2Oc2ccccc21
inactive: outcome [12] | outcome [1] | outcome [2] | outcome [3] | Potency [4] | outcome [6] | Potency [7] | Potency [8] | outcome [9] | Potency [10]

CC(C)C[C@@H](N)C(=O)O
inactive: outcome [1] | outcome [2] | outcome [3] | activity change, negative = inhibition [4] 6.26% [at 19 µM] | viability change, negative = cytotoxic [5] -0.425% [at 15.8 µM] | activation [6] -5.77% [at 15.8 µM] | activation [7] 4.08% [at 15.8 µM] | activity change, negative = cytotoxicity [8] 4.29% [at 15.8 µM] | activity change, negative = cytotoxicity [9] 3.59% [at 19 µM] | viability change, negative = cytotoxic [11] 1.15% [at 19 µM]

COCCOCC(OC)OC
inactive: outcome [12] | outcome [1] | outcome [2] | outcome [3] | outcome [5] | outcome [6] | Potency [7] | Potency [8] | outcome [9] | Potency [11]

O=C(O)CCSCCC(=O)O
inactive: outcome [1] | outcome [2] | outcome [3] | Potency [4] | outcome [5] | outcome [6] | Potency [7] | Potency [8] | outcome [9] | Potency [11]

COCCOC[C@H](CC1(C(=O)NC2CCC(C(=O)O)CC2)CCCC1)C(=O)Oc1ccc2c(c1)CCC2 (stereo partly specified)
inactive: outcome [12] | outcome [1] | outcome [2] | outcome [3] | outcome [5] | outcome [6] | Potency [8] | outcome [9] | Potency [13] | Potency [10]

Nc1c2c(nc3c1CCC3)CCCC2
inactive: outcome [12] | outcome [1] | outcome [2] | outcome [3] | Potency [4] | outcome [5] | outcome [6] | Potency [7] | Potency [8] | outcome [9] | Potency [10]

C=C(C)C(=O)OCC1CCCO1 (stereo unspecified)
inactive: outcome [2] | outcome [3] | Potency [4] | outcome [5] | outcome [6] | Potency [7] | Potency [8] | outcome [9] | Potency [13] | Potency [11]

CCCO[Si](OCCC)(OCCC)OCCC
inactive: outcome [12] | outcome [2] | outcome [3] | outcome [14] | Potency [4] | outcome [5] | outcome [6] | Potency [8] | outcome [9] | Potency [11]

CC(C)(CCC(=O)O)C(=O)O
inactive: outcome [12] | outcome [2] | outcome [3] | outcome [14] | Potency [4] | outcome [5] | outcome [6] | Potency [8] | outcome [9] | Potency [11]

C=COCC1CCC(COC=C)CC1 (stereo unspecified)
inactive: outcome [12] | outcome [2] | outcome [3] | outcome [14] | Potency [4] | outcome [5] | outcome [6] | Potency [7] | Potency [8] | outcome [9] | Potency [11]

COc1ccc2cc1Oc1cc3c(cc1OC)CC[N+](C)(C)[C@H]3Cc1ccc(cc1)Oc1c(OC)c(OC)cc3c1[C@@H](C2)[N+](C)(C)CC3
inactive: outcome [12] | outcome [2] | outcome [3] | outcome [14] | Potency [4] | outcome [5] | outcome [6] | Potency [7] | Potency [8] | outcome [9] | Potency [11]

CC(=O)N1C[C@H](O)C[C@H]1C(=O)O
inactive: outcome [2] | outcome [3] | outcome [14] | Potency [4] | outcome [5] | outcome [6] | Potency [7] | Potency [8] | outcome [9] | Potency [11]

C=COC(=O)C(C)(CC)CCC(C)C (stereo unspecified)
inactive: outcome [12] | outcome [2] | outcome [3] | outcome [14] | Potency [4] | outcome [5] | outcome [6] | Potency [7] | Potency [8] | outcome [9] | Potency [11]

O=Cc1cccc(Br)c1
inactive: outcome [12] | outcome [2] | outcome [3] | outcome [14] | Potency [4] | outcome [5] | outcome [6] | Potency [7] | Potency [8] | outcome [9] | Potency [13]

CN(C)C(=O)Oc1cccc([N+](C)(C)C)c1
inactive: outcome [12] | outcome [2] | outcome [3] | outcome [14] | Potency [4] | outcome [6] | Potency [7] | Potency [8] | outcome [9] | outcome [15] | outcome [16]

CCC(C)(CN(C)C)OC(=O)c1ccccc1 (stereo unspecified)
inactive: outcome [12] | outcome [2] | outcome [3] | outcome [14] | Potency [4] | outcome [6] | Potency [8] | outcome [9] | Potency [13] | Potency [11]

C[C@@H]1CCC[C@H](C)N1
inactive: outcome [2] | outcome [3] | Potency [4] | outcome [5] | outcome [6] | Potency [7] | Potency [8] | outcome [9] | Potency [11]

CCCCN(CCC(=O)OCC)C(C)=O
inactive: outcome [12] | outcome [2] | outcome [3] | outcome [14] | Potency [4] | outcome [5] | outcome [6] | Potency [7] | Potency [8] | outcome [9] | Potency [11]

C=C(C)C(=O)OCC(O)CO (stereo unspecified)
inactive: outcome [12] | outcome [2] | outcome [3] | Potency [4] | outcome [5] | outcome [6] | Potency [7] | Potency [8] | outcome [9] | Potency [11]

CC(C(=O)O)c1cccc(Oc2ccccc2)c1 (stereo unspecified)
inactive: outcome [12] | outcome [2] | outcome [3] | outcome [14] | Potency [4] | outcome [5] | outcome [6] | Potency [7] | Potency [8] | outcome [9]

CC(=O)OCC(=O)[C@@]1(O)[C@H](C)C[C@H]2[C@@H]3CCC4=CC(=O)C=C[C@]4(C)[C@@]3(F)[C@@H](O)C[C@@]21C
inactive: outcome [12] | outcome [2] | outcome [3] | outcome [14] | Potency [4] | outcome [6] | Potency [8] | outcome [9] | Potency [11]
